Source: PubChem BioAssay (several laboratories)
Compounds with a hit are over-represented: about 3.1% of the library has one in this group of screens.
LEDGF integ inh = blocks HIV-1 LEDGF/p75-dependent DNA integration | TR-FRET IN-LEDGF/p75 DNA integration, Eu/Cy5 | inhibition, % at 3.7 µM | actives 0.64% (n = 370,000);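 active means inhibition above the screen-wide mean plus 3 SD, cut at about 13% in these data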;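 further: signal is the Cy5 over europium emission ratio at 671 and 618 nm; 0% = plate median of compound wells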
Rin1 Abl inh = inhibitors of human Rin1-Abl protein interaction; TR-FRET Rin1/Abl binding, biochemical; inhibition, % at 7.35 µM; actives 0.4% (n = 360,000); AID 588664; in the data active means inhibition above about 5%, passing the limit was not always enough
Neddyl block = cullin neddylation inhibition; calls only at 25 µM; P61081+Q13564; actives 0.58% (n = 360,000); TR-FRET cullin neddylation, biochemical; in the data active means inhibition above about 36%
MBD2 inh = blocks human MBD2 binding to methylated DNA; TR-FRET, MBD2 binding to methylated oligonucleotide; inhibition, % at 4.4 µM; AID 686964; actives 0.31% (n = 370,000); in the data active means inhibition above about 13%
UHRF1 MBD2 ctr = human UHRF1 methylated DNA binding inhibitors. Q96T88. UHRF1 binding to methylated oligo, TR-FRET. inhibition, % at 4.4 µM. actives 0.75% (n = 370,000). AID 687016; in the data active means inhibition above about 21%;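 further: UHRF1 SRA domain binding a hemimethylated CpG hairpin DNA probe; 0% = median of test compound wells and 100% = reference inhibitor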
proKLK7 act = proKLK7 (human) activation, primary screen; P49862; purified proKLK7, EDANS-DABCYL substrate fluorescence; 100% is mature enzyme control, 0% vehicle; activation, % at 7 µM; actives 0.9% (n = 370,000); AID 652039;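 active means activation above the mean of all tested compounds plus 3 SD, computed per campaign excluding outliers beyond control limits, cut at about 13% in these data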
Target sequence (P49862 whole entry, looked up): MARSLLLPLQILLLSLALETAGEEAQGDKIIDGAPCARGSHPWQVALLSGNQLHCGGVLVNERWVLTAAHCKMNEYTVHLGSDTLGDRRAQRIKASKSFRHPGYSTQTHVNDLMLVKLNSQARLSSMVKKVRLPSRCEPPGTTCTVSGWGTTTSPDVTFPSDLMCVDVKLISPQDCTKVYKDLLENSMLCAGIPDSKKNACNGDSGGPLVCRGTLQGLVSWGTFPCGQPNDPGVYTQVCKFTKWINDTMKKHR
proKLK7 act conf = proKLK7 activation, confirmation. shares compounds with proKLK7 act. purified proKLK7, EDANS-DABCYL substrate fluorescence; scaled: vehicle 0, mature enzyme 100. activation, % at 7 µM. actives 68% (n = 3,200). AID 686949;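 active means activation, as change over the incubation, above the mean of all tested compounds plus 3 SD, cut at about 13% in these data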
EDANS-DABCYL int = optically interferes with EDANS-DABCYL signal, flagging KLK7 hits. shares compounds with proKLK7 act. actives 80% (n = 3,200). activation, % at 7 µM. EDANS-DABCYL substrate fluorescence interference, no enzyme, 4 h; solvent 0%, active enzyme control 100%;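 active means activation above the all-compound mean plus 3 SD, ignoring values outside control-based bounds, cut at about 4.8% in these data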;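 further: value is the 4 h activation minus the activation read at time zero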
* = called active by the depositor; i = inactive; nt = not tested or not shown; + = active, no number.

SMILES	LEDGF integ inh	Rin1 Abl inh	Neddyl block	MBD2 inh	UHRF1 MBD2 ctr	proKLK7 act	proKLK7 act conf	EDANS-DABCYL int
Cc1ccc(CNC(=O)CSc2nc3n[nH]c(C)c3c(=N)n2-c2cccc(C)c2)cc1	1	-3	i	-5	-1	13*	28*	27*
Cc1cc(NS(=O)(=O)c2ccc(NC(=O)Cc3cccs3)cc2)no1	nt	3	i	nt	nt	nt	nt	nt
Cn1c2ccccc2c(=O)c2ccc(F)cc21	0	0	nt	-2	-11	13*	50*	44*
CC(C)N(C(=O)[C@H]1C[C@H](CC(=O)NCCCN(C)C)C(=O)N2CCc3c([nH]c4cc(-c5ccco5)ccc34)[C@]12C)C(C)C	5	-3	nt	-2	0	103*	73*	88*
Cc1ccc(NC(=O)N2CC(C)OC(C)C2)cc1[N+](=O)[O-] (configuration not stated)	-1	nt	nt	2	-1	0	nt	nt
CCN1CCSc2ccc(C(=O)NCc3ccccc3C)cc21	0	-3	i	-1	-3	20*	-21	-25
COc1ccc(/C=N/NC(=O)c2nc(Cl)c(Cl)c(N)c2Cl)cc1COc1ccccc1F	1	1	nt	-6	-3	42*	59*	72*
N#Cc1ccccc1OCC(=O)Nc1nnc(C2CC2)s1	11	2	i	0	0	-1	nt	nt
COc1cc(/C=C/C(C)=NNc2ccccc2)ccc1O	4	2	i	-3	-2	0	nt	nt
COC(=O)c1nnn(-c2nonc2N)c1COc1ccc(C=O)cc1OC	0	-1	i	3	14	0	nt	nt
Cc1cc(=O)[nH]c(SCc2nc3ncccn3c2Br)n1	0	3	nt	2	3	29*	12	15*
COc1ccc(CNc2ccc(C)cc2)cc1Br	3	-3	i	4	6	0	nt	nt
Cc1ccc2nc3nc(NCC4CCCO4)c(C(=O)NC4CCCC4)cc3c(=O)n2c1 (configuration not stated)	-2	-4	nt	-6	-6	24*	-3	-11
CN1C(=O)c2ccccc2N(C)C1c1cccc(O)c1 (configuration not stated)	0	0	nt	-1	-2	50*	32*	35*
CCOc1ccc(/C=C/C(=O)N(C)CC(=O)Nc2cccc(F)c2)cc1OCC	-3	-3	i	0	-3	106*	-10	-10
CN1c2ccsc2/C(=N/NC(=O)c2c(F)cccc2F)CS1(=O)=O	-1	2	i	4	-2	0	nt	nt
O=c1ccc2cc3c4c(c2o1)CCCN4CCC3	-6	-15	+	-9	-12	89*	67*	73*
CCOc1cccc(CNCCSc2nnnn2C)c1	2	1	i	-7	-2	0	nt	nt
c1csc(C2Nc3ccccc3-c3nc4ccccc4n32)c1 (configuration not stated)	-3	-2	nt	-1	-2	90*	30*	27*
COc1ccc(CCNC(=O)COC(=O)c2ccccc2NCCO)cc1OC	1	4	nt	2	4	19*	26*	34*
ClC(Cl)(c1nnnn1-c1ccccc1)c1nnnn1-c1ccccc1	0	4	i	4	-1	-1	nt	nt
Cc1cccc(N(Cc2ccccc2)C(=O)c2ccc(C)c(S(=O)(=O)N3CCOCC3)c2)c1	2	1	i	-2	-1	0	nt	nt
CCCCn1c(-c2ccc([N+](=O)[O-])cc2)n[nH]c1=S	-1	7	i	-5	-2	0	nt	nt
CCCC1(C)Nc2ccccc2-c2nc3ccccc3n21 (configuration not stated)	1	0	nt	-7	-6	63*	10	7.1*
CCN(CC(=O)NCc1ccc(F)cc1)C(=O)/C=C/c1cc(OC)ccc1OC	0	1	nt	4	-1	69*	60*	66*
SMILES	LEDGF integ inh	Rin1 Abl inh	Neddyl block	MBD2 inh	UHRF1 MBD2 ctr	proKLK7 act	proKLK7 act conf	EDANS-DABCYL int
COc1cc(C2N(C)C(=O)c3ccccc3N2C)ccc1O (configuration not stated)	3	-3	nt	-5	1	46*	43*	42*
COc1cc(C(=O)NN=C2c3ccccc3-c3ccccc32)cc(OC)c1OC	-2	nt	nt	-2	-1	1	nt	nt
CCc1nc2ccc(C(=O)NCCCn3ccnc3)cn2c1N(C)Cc1ccc(N(C)C)cc1	3	-4	i	-8	-1	0	nt	nt
C[C@H]1COc2c(N3CCN(C)CC3)c(F)cc3c(=O)c(C(=O)O)cn1c23	0	1	nt	-1	3	172*	55*	56*
CNc1cncc(-c2ccc(C)cc2)n1	4	1	nt	1	-3	30*	41*	41*
Cc1oc2c(CN3CCOCC3)c(O)ccc2c(=O)c1-c1ccccc1	-1	-2	nt	2	-1	73*	23*	30*
CCOC(=O)N1CCN(CCC(=O)Nc2ccc(Br)cc2)CC1	3	0	i	-6	2	0	nt	nt
O=C(Nc1cccc(S(=O)(=O)N2CCCC2)c1)c1ccc2ccccc2n1	-1	0	i	-3	-1	0	nt	nt
CCOC(=O)c1cc2c(=O)n3ccccc3nc2n(CC2CCCO2)c1=NC(C)=O (configuration not stated)	0	-7	i	-4	-4	80*	64*	68*
CC(=O)Nc1cccc(-c2nc3ccccc3o2)c1	5	-2	i	-4	-5	0	nt	nt
Cc1cc(C(=O)COC(=O)c2ccc(F)cc2F)c(C)n1C1CC1	4	2	i	-1	0	0	nt	nt
c1ccc2c(c1)NC1(CCCC1)n1c-2nc2ccccc21	-2	-4	nt	0	0	82*	61*	66*
CN(CCC#N)C(=O)COC(=O)c1cc(Cl)cc(Cl)c1N	4	4	nt	-4	-1	16*	12	11*
CCCCNC(=O)C1c2ccccc2OCC(=O)N1Cc1ccccc1 (configuration not stated)	3	nt	i	1	2	-1	nt	nt
